Measurements published in the supplement of paper PMC10338343.
± gives the standard deviation.

Tested on: MILI (PIWIL2) piRISC loaded with piRNA #1 (26 nt)
Assay: pre-steady-state target cleavage rate (min^-1); guide: piRNA #1 5'p-UGAGGUAGUAGGUUGUAUAGUAUCCA; MIWI and MILI are mouse PIWI proteins and EfPiwi is from a freshwater sponge; tags in brackets are library labels; higher = faster piRNA-guided slicing of the target
Conditions: auxiliary factor: 500 nM mouse GTSF1
Procedure, shortened: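 Cleave-'n-Seq: 1 nM active affinity-purified piRISC with one synthetic guide and 0.1 nM transcribed, DNA-blocked target RNA library were mixed, with or without 500 nM GTSF1 partner protein, in HEPES–potassium acetate buffer at 33 °C for 0–8 or 0–960 min. Uncleaved targets were sequenced and normalised to depth and to weakly complementary targets, three trials were pooled, and k3 was capped at 0.0001 min^-1. The pre-steady-state cleavage rate was fitted […].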

Sequence | pre-steady-state target cleavage rate
GGAGACCUAUGAUAUGUUGGUAUACCUCA | < 0.0001
GGAGACCAUACUAAACAACCAACUACCUCA | 0.00724 ± 0.003
GGAGACCUAUGAUUACAACCGUACUACCUCA | 0.00334 ± 0.0031
GGAGACCUAUGUAUUCAACCUUCUACCUCA | 0.00294 ± 0.0026
GGAGACCUAUGAUUACAACCUACCACCUCA | 0.00484 ± 0.0035
GGAGACCUAUGAUUUCAUCCUACUACCUCA | 0.0038 ± 0.0025
GGAGACCAUACUAUUCAACCUUCUACCUCA | 0.00695 ± 0.0026
GGAGAGGAUACUAUACUACCUACUACCACA | 0.171 ± 0.016
GGAGACCUAUGUAUACAACCUACUACAUCA | 0.0269 ± 0.0059
GGAGACCUAUGAUUACAACCUAUUACCUCA | 0.00348 ± 0.0024
GGAGAGGAUAGAAUACAACCUACUACCUCA | 0.096 ± 0.01
GGAGACCUAUCUAUACUACCUACUACCUGA | 0.0569 ± 0.013
GGAGACCUAUCUAUAGUACCUACUACCUCA | 0.092 ± 0.014
GGAGUGGAUACUAUUCAACCUACUACCUGA | 0.0817 ± 0.011
GGAGACCUAUGAUUACAUCCUACUUCCUCA | 0.00764 ± 0.0027
GGAGACCAUAGUAUACAACCUACAACCUCA | 0.129 ± 0.017
